# In all, about 8,300 sequences were measured (“log2 fold change of degron read counts, EGFP-low vs EGFP+ sorted cells (limma voom), compound-induced degradation”: median about -1.1, highest 2% from about 3.2 on). This excerpt belongs to a sample that is enriched for the highest values.
# T1: CRBN, Q96SW2
# T1 chain: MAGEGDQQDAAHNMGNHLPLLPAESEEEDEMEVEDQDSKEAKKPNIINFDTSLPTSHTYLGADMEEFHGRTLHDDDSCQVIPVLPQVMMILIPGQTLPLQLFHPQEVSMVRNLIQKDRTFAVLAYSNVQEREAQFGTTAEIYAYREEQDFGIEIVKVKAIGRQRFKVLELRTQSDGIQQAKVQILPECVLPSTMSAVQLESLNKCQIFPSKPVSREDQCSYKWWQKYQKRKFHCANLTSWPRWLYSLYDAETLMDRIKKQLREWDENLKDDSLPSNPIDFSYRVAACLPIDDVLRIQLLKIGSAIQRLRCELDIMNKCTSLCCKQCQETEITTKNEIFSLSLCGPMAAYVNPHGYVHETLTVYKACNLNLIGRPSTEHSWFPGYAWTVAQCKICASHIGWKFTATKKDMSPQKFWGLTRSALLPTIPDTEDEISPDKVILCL
# Target: T1, CRBN, Q96SW2
# Assay: log2 fold change of degron read counts, EGFP-low vs EGFP+ sorted cells (limma voom), compound-induced degradation; higher = more compound-induced degradation of the degron-EGFP fusion; degrons are variants of IKZF1/3 zinc finger 2; compound dose not given here
# Details: Jurkat, 18 h
# Method: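 Pooled library of 8380 IKZF3 ZF2 degron mutants (positions 146-167 varied within the IKZF3 130-189 degron; only the varied core is printed, flanks not printed) fused to EGFP with IRES-mCherry, lentivirally expressed in Jurkat cells. mCherry+ cells were treated with one IMiD compound for 18 h (dose not stated) and FACS-sorted into EGFP-low and EGFP+ populations. Degron sequences were counted by NGS, and log2FC (EGFP-low vs EGFP+) was estimated by limma voom over 3 biological replicates.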
# [1] = compound: compound 19 (5-tert-butyl-thalidomide)
# [2] = compound: compound 22 (5-morpholino-thalidomide)
# [3] = compound: compound 33 (diphenyl IMiD analogue)
# 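Note: pooled lentiviral library of zinc finger degron-EGFP fusions in mCherry-positive Jurkat cells, FACS-sorted after compound exposure, with degron abundance counted by next-generation sequencing.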
Sequence,log2 fold change of degron read counts [1],log2 fold change of degron read counts [2],log2 fold change of degron read counts [3],log2 fold change of degron read counts (compound: thalidomide)
"FSCNICGATFTQKGNLLRHIKL [46F_47S_49N_50I_52G_53A_54T_55F_67L_, Q9UKT9]",0.862,1.72,1.81,0.773
"FRCSVCGHPFTQKGNLLRHIKL [46F_47R_49S_50V_52G_53H_54P_55F_67L_, Q9UKT9]",-1.61,0.0411,-0.252,-0.256
"LDCNQCGFVCTQKGNLLRHIKL [46L_47D_49N_50Q_52G_53F_54V_55C_67L_, Q9UKT9]",-1.84,-2.2,-2.2,-1.82
"FDCNVCGASFTQKGNLLRHIKL [46F_47D_49N_50V_52G_53A_54S_55F_67L_, Q9UKT9]",-0.855,-1.38,-1.21,-0.475
"FDCEICGRTFTQKGNLLRHIKL [46F_47D_49E_50I_52G_53R_54T_55F_67L_, Q9UKT9]",-2.33,-3.04,-1.56,-1.64
"FRCEICGRSFTQKGNLLRHIKL [46F_47R_49E_50I_52G_53R_54S_55F_67L_, Q9UKT9]",-2.18,-2.81,-0.226,-0.504
"FECNICGAIFTQKGNLLRHIKL [46F_47E_49N_50I_52G_53A_54I_55F_67L_, Q9UKT9]",-2.22,-1.59,0.523,1.84
"FYCPVCGASFTQKGNLLRHIKL [46F_47Y_49P_50V_52G_53A_54S_55F_67L_, Q9UKT9]",3.09,3.3,2.34,1.12
"FHCPVCGASFTQKGNLLRHIKL [46F_47H_49P_50V_52G_53A_54S_55F_67L_, Q9UKT9]",2.48,2.53,2.04,0.495
"FVCDVCGASFTQKGNLLRHIKL [46F_47V_49D_50V_52G_53A_54S_55F_67L_, Q9UKT9]",-1.45,1.32,0.282,0.656
"FWCPVCGASFTQKGNLLRHIKL [46F_47W_49P_50V_52G_53A_54S_55F_67L_, Q9UKT9]",3.31,3.48,2.42,1.35
"FICPVCGASFTQKGNLLRHIKL [46F_47I_49P_50V_52G_53A_54S_55F_67L_, Q9UKT9]",-0.331,2.74,2.17,2.62
"FCCPVCGASFTQKGNLLRHIKL [46F_47C_49P_50V_52G_53A_54S_55F_67L_, Q9UKT9]",3.07,2.44,2.49,2.37
"FWCDVCGASFTQKGNLLRHIKL [46F_47W_49D_50V_52G_53A_54S_55F_67L_, Q9UKT9]",2.69,3.48,1.06,-0.779
"FLCPVCGASFTQKGNLLRHIKL [46F_47L_49P_50V_52G_53A_54S_55F_67L_, Q9UKT9]",0.819,-0.0304,1.62,1.37
"FECDVCGASFTQKGNLLRHIKL [46F_47E_49D_50V_52G_53A_54S_55F_67L_, Q9UKT9]",-0.176,-2.77,-0.519,-0.688

Sequence,log2 fold change of degron read counts [1],log2 fold change of degron read counts [2],log2 fold change of degron read counts [3],log2 fold change of degron read counts (compound: thalidomide)
"FTCNQCGHIFTQKGNLLRHIKL [46F_47T_49N_50Q_52G_53H_54I_55F_67L_, Q9UKT9]",-3.22,-3.78,-2.72,-3.39
"LFCNQCGFTCTQKGNLLRHIKL [46L_47F_49N_50Q_52G_53F_54T_55C_67L_, Q9UKT9]",-0.962,-0.778,-1.34,-1.55
"FACNICGAWFTQKGNLLRHIKL [46F_47A_49N_50I_52G_53A_54W_55F_67L_, Q9UKT9]",-0.878,-0.37,-0.973,-1.22
"FECNQCGRSFTQKGNLLRHIKL [46F_47E_49N_50Q_52G_53R_54S_55F_67L_, Q9UKT9]",-2.91,-4.04,-3.77,-2.98
"LMCNQCGFPCTQKGNLLRHIKL [46L_47M_49N_50Q_52G_53F_54P_55C_67L_, Q9UKT9]",-2.18,-2.49,-1.64,-1.76
"FECEICGHSFTQKGNLLRHIKL [46F_47E_49E_50I_52G_53H_54S_55F_67L_, Q9UKT9]",-3.4,-3.98,-3.41,-3.14
"FSCDVCGAVFTQKGNLLRHIKL [46F_47S_49D_50V_52G_53A_54V_55F_67L_, Q9UKT9]",-0.211,-0.318,1.04,-0.804
"FSCPICGRVFTQKGNLLRHIKL [46F_47S_49P_50I_52G_53R_54V_55F_67L_, Q9UKT9]",-0.277,-0.0789,1.53,0.556
"FMCEICGHFFTQKGNLLRHIKL [46F_47M_49E_50I_52G_53H_54F_55F_67L_, Q9UKT9]",-3.03,-3.09,-2.32,-3.02
"FYCEICGALFTQKGNLLRHIKL [46F_47Y_49E_50I_52G_53A_54L_55F_67L_, Q9UKT9]",3.29,3.38,2.38,0.365
"FDCEICGALFTQKGNLLRHIKL [46F_47D_49E_50I_52G_53A_54L_55F_67L_, Q9UKT9]",-0.733,-1.67,0.189,-0.124
"FACEICGALFTQKGNLLRHIKL [46F_47A_49E_50I_52G_53A_54L_55F_67L_, Q9UKT9]",2.71,0.321,0.174,-0.494
"FQCEICGALFTQKGNLLRHIKL [46F_47Q_49E_50I_52G_53A_54L_55F_67L_, Q9UKT9]",-1.22,1.46,1.74,3.53
"FFCEICGALFTQKGNLLRHIKL [46F_47F_49E_50I_52G_53A_54L_55F_67L_, Q9UKT9]",3.18,2.91,1.74,0.646
"FLCEICGALFTQKGNLLRHIKL [46F_47L_49E_50I_52G_53A_54L_55F_67L_, Q9UKT9]",-0.92,-1.27,0.77,1.46

# — the supplement of paper PMC12645437, “Orthogonal IMiD-Degron Pairs Induce Selective Protein Degradation in Cells” (ACS Chemical Biology, 2025)
